IL1B secr inh = inhibitors of inflammasome signaling (IL-1 beta secretion); THP-1 LPS/ATP IL-1B secretion, AlphaLISA, 16 h; active compounds read low; activity change, % at 57.5 µM; actives 4.7% (n = 360,000); AID 743279; in the data active means activity change below about -50%; inconclusive means mostly about -30% to -49%
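THP-1 cells pretreated 1 hr with compounds (up to 57.5 uM final), then stimulated with LPS (250 ng/mL final) plus ATP (1.25 mM final); secreted IL-1B measured by AlphaLISA after 16 hr, decreased signal indicating inhibition.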
HT1080NT lethal = kills 2HG-producing HT-1080-NT fibrosarcoma cells; AID 686970; Potency, µM (highest dose often 46.1 µM), most hits filed as cytotoxic; actives 1.6% (n = 360,000); HT-1080-NT fibrosarcoma viability, CellTiter-Glo ATP luminescence, 48 h;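 further: NT is the 2HG producing partner of a matched IDH1 knockdown line; nearly all actives have a fitted effect of over 55% in size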
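Compounds were tested in concentration-response format on HT-1080-NT cells for 48 hours at 37 degrees C. Cell viability came from CellTiter-Glo luminescence; curves were classified by r2, response magnitude and activity.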
TDP1 cell CPT = growth inhibition of DT40 Tdp1-/-;hTDP1 cells with camptothecin (screen for TDP1 inhibitors); actives 12% (n = 420,000); chicken DT40 Tdp1-/-;hTDP1 cells + 20 nM CPT, ATP luminescence, 48 h; AID 686979; Potency, µM (top dose mostly 46.2 µM), most hits filed as inhibitors; further: nearly all actives have a fitted effect of over 55% in size
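Cell growth measured by CellTiter-Glo luminescence after a minimum 48 h, 37 C compound exposure with 20 nM CPT in Tdp1-knockout DT40 cells stably expressing hTDP1, seeded 400/well; qHTS titration format.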
HT1080 IDH1KD tx = toxicity to HT-1080 IDH1 knockdown cells (counter line). actives 2% (n = 360,000). Potency, µM (top dose mostly 46.1 µM), usual class: cytotoxic. HT-1080 IDH1 knockdown viability, ATP luminescence, 48 h
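IDH1KD HT-1080 cells, 750/well, RPMI + 5% FBS; compound pinned after 2 h settling; 48 h, 37 °C; CellTiter-Glo luminescence; % activity normalised to DMSO and no-cell wells; curves fitted, classed by r2 and efficacy.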
DT40 TDP1 no CPT = qHTS for Inhibitors of human tyrosyl-DNA phosphodiesterase 1 (TDP1): qHTS in cells in absence of CPT. Potency, µM (highest dose often 46.2 µM), actives largely listed as inhibitors. DT40 Tdp1-/- hTDP1 cells, no CPT, ATP luminescence, 48 h. actives 15% (n = 420,000). AID 686978, 2013; further: nearly all actives have a fitted effect of over 55% in size
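Seeded 400 DT40-hTDP1 cells/well (vehicle DMSO, no 20 nM CPT); pinned compounds; ≥48 hr at 37 °C; CellTiter-Glo luminescence as viability measure.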
Large screens that a line does not name were inactive. Hits are enriched below; roughly 19% of the tested compounds scored in any of these assays. Unless noted, the call rests on the fitted dose curve; in most records, active means well fitted curve in the direction sought with a large enough effect; inconclusive means small, poorly fitted or top-dose-only effect, or another doubt; inactive means no such curve, though single readings can be large; an effect the other way counts as inactive or inconclusive.

Cc1cc(C)n2c(Br)c(CN3CCCC(C)C3)nc2n1 (stereo not given)	none
CCc1ccccc1N(C)C(=O)c1nn(C)c2c1CSc1ccccc1-2	TDP1 cell CPT inconclusive, DT40 TDP1 no CPT 23.1µM (no result: IL1B secr inh, HT1080NT lethal, HT1080 IDH1KD tx)
Cc1ccc(NC(=O)CSc2nc3ccccc3nc2N2CCCC2)cc1	TDP1 cell CPT 11.6µM, DT40 TDP1 no CPT 9.2µM
COc1ccccc1C(=O)Nc1nnc(CCc2ccccc2)s1	HT1080NT lethal 7.3µM, TDP1 cell CPT inconclusive, HT1080 IDH1KD tx 6.5µM, DT40 TDP1 no CPT inconclusive
COc1cc(OC)c(CN2CCOc3ccc(CN4CCC(O)CC4)cc3C2)c(OC)c1	TDP1 cell CPT inconclusive, DT40 TDP1 no CPT 23.1µM (no result: IL1B secr inh, HT1080NT lethal, HT1080 IDH1KD tx)
O=C(CSC1=NCCN1)Nc1cccc([N+](=O)[O-])c1	IL1B secr inh -67, TDP1 cell CPT 15µM, DT40 TDP1 no CPT 21µM
CC(C)Oc1ccc(CNS(=O)(=O)c2csc(C(N)=O)c2)cc1	TDP1 cell CPT 16µM, DT40 TDP1 no CPT 21µM
CC1=CC(=O)C=C(C)C1=NOS(=O)(=O)c1ccccc1	IL1B secr inh -118, HT1080NT lethal inconclusive, TDP1 cell CPT 1.3µM, HT1080 IDH1KD tx 21µM, DT40 TDP1 no CPT 2.1µM
COc1ccc(CN(C)C(=O)COC(=O)c2cnc(Cl)c(Cl)c2)cc1	IL1B secr inh -98.8
C/C(=N\Nc1ccccn1)c1ccc2c(c1)OCO2	TDP1 cell CPT 18.4µM, DT40 TDP1 no CPT inconclusive
CCOC(=O)C1=C(C)N=c2s/c(=C3\C(=O)Nc4ccccc43)c(=O)n2C1c1ccc2c(c1)OCO2 (stereo not given)	TDP1 cell CPT inconclusive, DT40 TDP1 no CPT inconclusive
CC(/C=N/NC(=O)c1nnn(-c2nonc2N)c1C(C)C)=C\c1ccccc1	TDP1 cell CPT inconclusive, DT40 TDP1 no CPT inconclusive
O=C(Nc1cccnc1Cl)c1cc([N+](=O)[O-])ccc1Cl	IL1B secr inh -63, HT1080NT lethal inconclusive, TDP1 cell CPT inconclusive, HT1080 IDH1KD tx inconclusive, DT40 TDP1 no CPT inconclusive
CCOC(=O)c1cccc(NC(=O)Nc2ccc3c(c2)N(C)C(=O)c2ccccc2S3)c1	TDP1 cell CPT 21µM, DT40 TDP1 no CPT inconclusive (no result: IL1B secr inh, HT1080NT lethal, HT1080 IDH1KD tx)
O=C(OC1CCN(c2ncc(C(F)(F)F)cc2Cl)CC1)c1cccc(C(F)(F)F)c1	none
CC1=C(C(=O)Nc2ccccc2)C(c2ccc(F)cc2)n2nc(SCc3cc(C)ccc3C)nc2N1 (stereo not given)	none (no result: IL1B secr inh, HT1080NT lethal, HT1080 IDH1KD tx)
CC(C)c1ccc(C(C(C(=O)c2ccccc2)N2CCOCC2)N2CCOCC2)cc1 (stereo not given)	none
CC(=O)c1c(N2CCN(C)CC2)nc(=S)n(Cc2ccccc2)c1C	none
COc1ccc(S(=O)(=O)N2CCOc3ccccc32)cc1	HT1080NT lethal inconclusive, TDP1 cell CPT 5.17µM, HT1080 IDH1KD tx 13µM, DT40 TDP1 no CPT 3.66µM
O=C(Nc1cc(Cl)cc(Cl)c1)N1CCCC1	TDP1 cell CPT inconclusive, DT40 TDP1 no CPT inconclusive
CCC(=O)N1CCc2cc(OC)c(OC)cc2C1COc1ccc(C(=O)OC)cc1 (stereo not given)	TDP1 cell CPT inconclusive, HT1080 IDH1KD tx inconclusive, DT40 TDP1 no CPT inconclusive
Cn1ccc(-c2ccccc2)n1	none
CC(C)(C)NC(=S)NCCc1ccccc1	none
COc1ccccc1NC1=C(N2CCCCC2)C(=O)c2ccccc2C1=O	IL1B secr inh inconclusive, HT1080NT lethal 4.61µM, TDP1 cell CPT 2.06µM, HT1080 IDH1KD tx inconclusive, DT40 TDP1 no CPT 1.84µM
CCCCN1CC(COCc2ccccc2)Oc2cccc(Oc3ccc(OC)cc3)c2S1(=O)=O (stereo not given)	TDP1 cell CPT inconclusive, DT40 TDP1 no CPT 18µM
C[C@@H]1CN([C@@H](C)CO)C(=O)c2cc(Br)cnc2O[C@H]1CN(C)Cc1ccccc1C(=O)O	none
COc1ccccc1-n1c(=O)oc2ccc(Cl)cc2c1=O	HT1080NT lethal 2.91µM, TDP1 cell CPT inconclusive, HT1080 IDH1KD tx 2.91µM, DT40 TDP1 no CPT 16.4µM
COc1ccc(C2(CNC(=O)c3cccc([N+](=O)[O-])c3)CCOCC2)cc1	DT40 TDP1 no CPT inconclusive
CCOc1ccc(C(=O)OC(C)C(=O)N2CCN(Cc3ccccc3)CC2)cc1 (stereo not given)	TDP1 cell CPT 16µM, DT40 TDP1 no CPT 18µM
Cc1cccc(N(C)C(=O)CN(C)S(=O)(=O)c2ccc3[nH]c4c(c3c2)CCCC4)c1	TDP1 cell CPT 23.1µM, DT40 TDP1 no CPT inconclusive (no result: IL1B secr inh, HT1080NT lethal, HT1080 IDH1KD tx)
CCOC(=O)c1c(-c2ccccc2)nc2ccc(Cl)cn12	TDP1 cell CPT inconclusive, DT40 TDP1 no CPT 16µM
Cc1cc(C2=NNC(=NC3CCCCC3)SC2)c(C)n1-c1c(C)n(C)n(-c2ccccc2)c1=O	DT40 TDP1 no CPT inconclusive

Screening results: PubChem, National Center for Advancing Translational Sciences (NCATS)
